Here are results for 40 compounds from PubChem BioAssay (NCI).

This is part of a sample that, as a whole, favours compounds with a hit. Of some 83,000 tested, about 20% had one in any assay.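 Activity criterion: percent growth below 10, measured after cells in 96-well plates were exposed to a single compound concentration for 48 hours.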 Unmarked numbers belong to inactive results. The source made the active and inactive calls.

In the test the test system is MDA-MB-468 breast. The test is described as follows: NCI-60 one-dose screen, 48 h (100 = growth as untreated, 0 = no growth, -100 = all killed). Conditions: 10 µM unless noted.
As for `COc1ccccc1S(=O)(=O)Nc1ccc2c3c(cc(-c4cnn(C5CC5)c4)nc13)C(=O)N2C`, the growth is 50.9%.
To `O=[N+]([O-])c1cc(Cl)c2[nH]c3c(Cl)cc([N+](=O)[O-])cc3c2c1` belongs -17.9% (active); to `COc1cc(C(=O)/C=C/c2c(-c3cccs3)nc3ccccn23)cc(OC)c1OC`, -30.4% (active); to `CN1CCCNc2c(c(=O)c2=O)NCCCN(C)CCCNc2c(c(=O)c2=O)NCCCN(C)CCCNc2c(c(=O)c2=O)NCCCN(C)CCCNc2c(c(=O)c2=O)NCCCN(C)CCCNc2c(c(=O)c2=O)NCCCN(C)CCCNc2c(c(=O)c2=O)NCCCN(C)CCCNc2c(c(=O)c2=O)NCCC1`, 32.9%.
To `Nc1nc(N)c2nc3c(nc2n1)CCCCCCCCCC3` belongs 58.1%; to `CC12CC3CC1C(C(=O)O2)C3C(=O)O` (stereo not given), 103%; to `CN1CCN(CCCOc2ccc3ncnc(Nc4ccc(OCc5cccc(F)c5)c(Cl)c4)c3c2)CC1`, -63.1% (active).
To `COc1ccc(N2CCC(=S)NC2=S)cc1` belongs 97.7%.
Take `CN1CCC(=C2c3ccccc3C=Cc3ccccc32)CC1`: the growth was 36%.
To `COc1ccc(C(=O)c2cc3c(N)c(C(=O)Nc4cccc(Br)c4C)sc3nc2C)cc1` belongs -1.96% (active).
Under `O=C(CN1N=C(c2ccc(F)cc2)CCC1=O)Nc1nccs1` stands 94.6%; under `COc1ccccc1N1CCN(C(CNS(=O)(=O)c2ccc(Cl)cc2)c2cccnc2)CC1` (stereo not given), 98.8%; under `O=C(Cc1ccc(/C=C/C(=O)c2ncc[nH]2)cc1)Nc1ccc(S(F)(F)(F)(F)F)cc1`, 52.7%.
Under `CN(C)CCOc1nc2c3cccnc3cc(-c3cccc(Cl)c3)c2c2ncccc12` stands 2.18% (active); under `CCNC(=O)N1CCc2cc(OC)c(OCCc3ccc(OC)nc3)cc2C1c1ccc(OC)cc1C` (stereo not given), 26.7%; under `CCn1cc(CNc2ccc(C(=O)Nc3cc4cc(OC)c(OC)cc4c(C)n3)cc2)cn1`, 41.8%.
With `CC(C)C[C@@H]1N[C@@]2(C(=O)Nc3ccccc32)[C@@H](c2ccc(F)cc2)[C@@H]1C(=O)c1ccc(O)cc1`, the growth was 102%.
Consider `Cc1cc(N2CCCCC2)nc(NCc2cc(Nc3ccnc4cc(Cl)ccc34)ccc2F)n1`, for which the growth is -60.3% (active).
To `CC(=O)Nc1cc(F)cc(-c2ccc3[nH]cc(-c4ccccc4)c3n2)c1` belongs -21.9% (active); to `C#C[C@@]1(O)[C@@H](CO)O[C@@H](n2cc(F)c3c(N)ncnc32)[C@@H]1O`, -46.2% (active).
To `COc1ccc(-c2nn(-c3cccc(NC(=O)c4cc(C(F)(F)F)cc(C(F)(F)F)c4)c3)cc2-c2ccncc2)cc1Cl` belongs 61.4%.
To `O=C1CCC(=O)CC1` belongs 115%.
`O=C(O)c1cn(C2CC2)c2cc(N3CCN(S(=O)(=O)c4ccc(Cl)c(Cl)c4)CC3)c(F)cc2c1=O`: the growth was -10.6% (active).
With `O=S(=O)(NCCCNc1nccc(-c2c(-c3ccc(F)c(O)c3)nc3occn23)n1)c1ccc(Cl)cc1`, the growth was 62.2%.
To `Cc1cc(-c2ccc(Cl)cc2)n(Cc2nnc(SCC(=O)Nc3ccc(S(N)(=O)=O)cc3)n2C2CCCCC2)n1` belongs 117%; to `CCN1C2=C(SC(=S)C1=C1SC(C(=O)OC)=C(C(=O)OC)S1)SC(=Nc1ccc(OC)cc1)C2=O`, -78% (active); to `COc1cc(C2C(C(=O)c3cccs3)=C(O)C(=O)N2CCN2CCOCC2)cc(OC)c1OC` (stereo not given), 101%.
Under `NS(=O)(=O)c1ccccc1NC(=O)Nc1nc2ccccc2s1` stands 104%; under `CCOC(=O)Nc1nc2ccc(SCC(C)C)cc2s1`, 2.1% (active); under `CCN(CC)C(Cl)=Nc1ccc(Cl)cc1`, 103%.
For `N#CCCc1c[nH]c2ccccc12`, the growth is 94.5%.
Under `CC(C)(C)OC(=O)CC(S(=O)(=O)c1ccccc1)S(=O)(=O)c1ccccc1` stands -23.7% (active).
Consider `COC(=O)CCCCCCCCC(C)c1ccc(C(C)=O)cc1` (stereo not given), for which the growth was 110%.
Under `CC(C)n1cnc2c(Nc3cccc(Cl)c3)nc(N[C@H]3CCCC[C@@H]3N)nc21` stands 20%.
To `c1cc(OCCN2CCCCCC2)ccc1CNc1ccc2nc(CCC3CCCCC3)[nH]c2c1` belongs 58.2%; to `CC1(C)CC[C@]2(CN)CC[C@]3(C)C(=CC[C@@H]4[C@@]5(C)CCCNC(C)(C)[C@@H]5CC[C@]43C)[C@H]2C1`, 96.1%.
Regarding `Cc1cccc(/C=C/C(=O)Nc2ncc(Cc3cccc(C)c3)s2)c1`, the growth was -15.3% (active).
For the compound `Oc1ccc(CSc2nnc(-c3ccc(Br)cc3)o2)c2cccnc12`, the growth was 35.4%.
To `Clc1ccccc1C(c1ccccc1)(c1ccccc1)n1ccnc1` belongs 2.94% (active); to `Nc1c(C(=O)c2ccccc2)sc2nc(-c3cnccn3)cc(-c3cccs3)c12`, 111%.
